From PubChem BioAssay (NCI)
Compounds without any hit were thinned out: in the full panel of roughly 83,000, 20% have a hit.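 96-well plates, one dose, 48 hours. Percent growth reported; active if below 10.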 Unmarked numbers belong to inactive results. Active and inactive are the calls of the source.

These compounds were tested on MOLT-4 leukemia (assay: NCI-60 one-dose screen, 48 h (100 = growth as untreated, 0 = no growth, -100 = all killed)). Conditions: 10 µM unless noted.
With `O=C1C=CC2(NN=C(c3ccccc3)N2c2ccc(Cl)cc2)c2cccc(O)c21` (centres undefined) the growth was 61.8%. With `CNC(=O)c1ccc(Nc2ncc(C(F)(F)F)c(NCc3nccnc3N(C)S(C)(=O)=O)n2)cc1` the growth was -9.42% (active). `CN(C)C/C=C/C(=O)Nc1cc2c(Nc3ccc(F)c(Cl)c3)ncnc2cc1O[C@H]1CCOC1` was tested, and the growth was -13.5% (active). `COc1cc(Nc2c(C#N)cnc3cc(OCCCN4CCN(C)CC4)c(OC)cc23)c(Cl)cc1Cl` gave a growth of 33.3%. In the case of `Cc1oc2c(C(=O)N/N=C\c3ccc(O)cc3O)c[nH]c2c1C`, the growth was 8.56% (active). `COc1c(OCCCN2CCOCC2)ccc2c3n(c(=NC(=O)c4cnc(N)nc4)nc12)CCN3` was tested, and the growth was 6.38% (active). Work on `c1cn2cc(-c3ccc4cn[nH]c4c3)nc(Nc3ccc(N4CCOCC4)cc3)c2n1` yielded a growth of 61.8%. In the case of `CN1CCN(CCOc2cc(OC3CCOCC3)c3c(Nc4c(Cl)ccc5c4OCO5)ncnc3c2)CC1`, the growth was 56.2%. In the case of `O=C(Cc1ccc(-c2ccc(OCCN3CCOCC3)cc2)cn1)NCc1ccccc1`, the growth was 18.1%. In the case of `COc1ccc(F)c(F)c1C(=O)c1cnc(NC2CCN(S(C)(=O)=O)CC2)nc1N`, the growth was 6.48% (active). In the case of `CCOc1ccc(N=C(C)Nc2ccc(OCC)cc2)cc1`, the growth was 93.8%. With `C[C@@H]1COC(Nc2ccc3ncnc(Nc4ccc(OCc5nccs5)c(Cl)c4)c3c2)=N1` the growth was 18.4%. In the case of `CCCCCC(=O)OCc1ccc(Cl)c(Cl)c1`, the growth was 98.7%. In the case of `C=CC(=O)Nc1cccc(Oc2nc(Nc3ccc(N4CCN(C)CC4)cc3)nc3ccsc23)c1`, the growth was -37.7% (active). With `C1=C\COCc2cc(ccc2OCCN2CCCC2)Nc2nccc(n2)-c2cccc(c2)COC/1` the growth was -8.61% (active). With `FC(F)c1nc2ccccc2n1-c1nc(N2CCOCC2)nc(N2CCOCC2)n1` the growth was 1.48% (active). For `Cc1cnc(Nc2ccc(OCCN3CCCC3)cc2)nc1Nc1cccc(S(=O)(=O)NC(C)(C)C)c1`, the growth was 1.26% (active). In the case of `C=CC(=O)Nc1cc2c(Nc3ccc(F)c(Cl)c3)ncnc2cc1OCCCN1CCOCC1`, the growth was -6.89% (active). Work on `COc1cc2c(cc1OCCCN1Cc3ccc(OCCCCC(=O)N4CCC(CCN5CCCC5)CC4)cc3C1)N=C(N)C21CCCC1` yielded a growth of 44.8%. In the case of `COc1cc(Nc2ncc(F)c(Nc3ccc4c(n3)N(COP(=O)(O)O)C(=O)C(C)(C)O4)n2)cc(OC)c1OC`, the growth was 29.6%. `CNC(=O)c1cc(Oc2cccc3nc(Nc4ccc(Cl)c(F)c4)ccc23)ccn1` showed a growth of 69.2%. `C[C@@H](Oc1cc(C(=O)Nc2ccc(C(=O)N3CCN(C)CC3)cc2)nnc1N)c1c(Cl)ccc(F)c1Cl` was tested, and the growth was 34.8%. `NC1(c2ccc(-c3nc4ccn5c(=O)[nH]nc5c4cc3-c3ccccc3)cc2)CCC1` was tested, and the growth was -13.2% (active). For `C=CC(=O)N1CCC[C@@H](n2nc(-c3ccc(Oc4ccccc4)cc3)c3c(N)ncnc32)C1`, the growth was 25.3%. `Cn1ccnc1C(=O)/C=C/c1ccc(CC(=O)Nc2ccc(C(F)(F)F)cc2)cc1` was tested, and the growth was -7.88% (active). `CCNC(=O)Nc1nc2ccc(Oc3ccnc(C(=O)NC)c3)cc2s1` gave a growth of 47.9%. Work on `O=C(Cn1cncn1)Nc1ccc(-c2nc3ccccc3s2)cc1` yielded a growth of 91.9%. Compound `Cc1ccc(NC(=O)Nc2ccc(Nc3ncnc4sc5c(c34)CCOC5)cc2)cc1Cl` has a growth of 88.9%. Work on `Cc1cc2c(F)c(Oc3ncnn4cc(OC[C@@H](C)OC(=O)[C@H](C)N)c(C)c34)ccc2[nH]1` yielded a growth of 48.3%. For `CC(C)(C)c1nc(-c2cccc(NS(=O)(=O)c3c(F)cccc3F)c2F)c(-c2ccnc(N)n2)s1`, the growth was 39.4%. `COC(=O)Nc1nc2ccc(C(=O)c3ccc(N(C)C4COC4)cc3)cc2[nH]1` gave a growth of 10.5%. For `CO[C@H]1C[C@@H]2CC[C@@H](C)[C@@](O)(O2)C(=O)C(=O)N2CCCC[C@H]2C(=O)O[C@H]([C@H](C)C[C@@H]2CC[C@@H](OC(=O)C(C)(CO)CO)[C@H](OC)C2)CC(=O)[C@H](C)/C=C(\C)[C@@H](O)[C@@H](OC)C(=O)[C@H](C)C[C@H](C)\C=C/C=C/C=C/1C`, the growth was 0.877% (active). In the case of `CO[C@@H](C)Cn1c(=O)n(C)c2cnc3ccc(-c4cncc(C(C)(C)O)c4)cc3c21`, the growth was -8.71% (active). Work on `NC1=Nc2cc(OCCCN3Cc4ccccc4C3)c(OCC3CC3)cc2C12CCCC2` yielded a growth of 44.2%. In the case of `COc1cc2c(Oc3ccc(NC(=O)C4(C(=O)Nc5ccc(F)cc5)CC4)cc3F)ccnc2cc1OCCCN1CCOCC1`, the growth was -9.06% (active). In the case of `Cc1c(NC(=O)OC[C@@H]2COCCN2)cn2ncnc(Nc3ccc4c(cnn4Cc4cccc(F)c4)c3)c12`, the growth was 1.8% (active). For `Cc1nc(NC(=O)N2CCC[C@H]2C(N)=O)sc1-c1ccnc(C(C)(C)C(F)(F)F)c1`, the growth was 8.66% (active). `COc1cc(NCCCN)c2ncccc2c1` was tested, and the growth was 91.5%. For `Cc1cc(Nc2ncc(Cl)c(Nc3ccccc3S(=O)(=O)C(C)C)n2)c(OC(C)C)cc1C1CCNCC1`, the growth was -59.9% (active).
